Drawing on PubChem BioAssay (EPA / NIEHS), this text covers outcome and AC50 for nine compounds.

Structures are written as SMILES. Results filed as inconclusive are left out. Activity calls are given as the source filed them. The calls were made as follows, unless noted: active = hit-call score of the fitted dose curve at least 0.9, where 1 is the maximum; inactive = score below 0.9.

Broadly, the AC50 is the midpoint of the concentration-response curve, whichever way the signal moves.

Assay [1] can be described thus: ATG_PXRE_CIS: Attagene CIS-FACTORIAL HepG2 Assay for human Pregnane X Receptor Element (PXRE) (AID 2282957). Particulars: HepG2 Attagene CIS-FACTORIAL PXRE reporter, mRNA; actives raise or lower the signal. The procedure, abridged:
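Transfect HepG2 with MRTUs (cis promoter elements); dose chemical, incubate 24 h; isolate RNA, RT with oligo(dT), PCR, 6-FAM label, HpaI cut, CE. Gain/loss fit vs DMSO.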

Assay [2] in a line: ATG_PPRE_CIS: Attagene CIS-FACTORIAL HepG2 Assay for human Peroxisome Proliferator-activated Response Element (PPRE) (AID 2282958). Particulars: HepG2 PPRE cis-element reporter, Attagene transcription factor profiling; actives raise or lower the signal. In a few lines: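 Read-out: fluorescent reporter mRNA fragments resolved by capillary electrophoresis after RT-PCR. HepG2 cells carried transiently transfected PPRE-driven cis reporter constructs and were dosed for 24 h; gain or loss of signal fitted relative to DMSO.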

Assay [3] can be described thus: ATG_RORE_CIS: Attagene CIS-FACTORIAL HepG2 Assay for human RAR-related Orphan Receptor Element (RORE) (AID 2282959). Particulars: HepG2 Attagene cis-factorial RORE reporter, mRNA; actives raise or lower the signal. In a few lines:
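Readout: fluorescent reporter mRNA by RT-PCR plus capillary electrophoresis, 24 h after dosing transfected HepG2 cells. Endogenous transcription factor activity on a cis promoter element is measured. Gain or loss of signal fitted against DMSO.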

The nature of assay [4]: ATG_Sox_CIS: Attagene CIS-FACTORIAL HepG2 Assay for human SRY-box transcription factor (SOX) (AID 2282960). Particulars: HepG2 Attagene cis-factorial SOX reporter, mRNA; actives raise or lower the signal. In a few lines:
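Read-out: fluorescent RT-PCR products of SOX1-linked reporter transcripts resolved by capillary electrophoresis, fitted bidirectionally against DMSO. Transiently transfected HepG2 cells, 24 h after chemical exposure, endogenous transcription factor activity.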

Assay [5] addresses Transcription factor Sp1 (Homo sapiens) (UniProt P08047). The assay is described as follows: ATG_Sp1_CIS: Attagene CIS-FACTORIAL HepG2 Assay for human Specificity Protein 1 (Sp1) (AID 2282961). Particulars: HepG2 Sp1 cis-reporter transcription, actives raise or lower the signal. In a few lines:
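Read-out: fluorescence of 6-FAM-labeled, HpaI-digested RT-PCR products separated by capillary electrophoresis. HepG2 cells carried transfected cis-element reporter units and were exposed to chemicals for 24 h; gain or loss of signal fitted relative to DMSO.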

Assay [6] concerns the target Signal transducer and activator of transcription 3 (Homo sapiens) (UniProt P40763). The assay can be described thus: ATG_STAT3_CIS: Attagene CIS-FACTORIAL HepG2 Assay for human Signal Transducer and Activator of Transcription 3 (STAT3) (AID 2282963). To be noted: HepG2, Attagene cis-factorial STAT3 reporter transcription; actives raise or lower the signal. The procedure, abridged:
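Values derive from bidirectional fits relative to DMSO of reporter mRNA levels, measured by RT-PCR with capillary electrophoresis, in HepG2 cells carrying transiently transfected cis-regulated reporter units and exposed 24 h.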

Assay [7] is described as follows: ATG_TCF_b_cat_CIS: Attagene CIS-FACTORIAL HepG2 Assay for human T-Cell-Factor with beta-catenin (TCF/b-cat) (AID 2282965). Particulars: HepG2 TCF/beta-catenin cis-reporter transcription, actives raise or lower the signal. In a few lines: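 HepG2, transient MRTU transfection, cis-element-driven reporters (endogenous TFs). 24 h compound exposure. Readout: reporter mRNA by RT-PCR + 6-FAM primer extension, HpaI digest, capillary electrophoresis. Gain/loss fit vs DMSO baseline.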

The nature of assay [8]: ATG_TAL_CIS: Attagene CIS-FACTORIAL HepG2 Assay for human TAL Basal Promoter (AID 2282966).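 Also: background control endpoint measuring basal TAL promoter reporter mRNA not a specific factor.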 Particulars: HepG2 Attagene cis-factorial TAL promoter reporter; actives raise or lower the signal. The procedure, abridged:
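Fluorescence of labelled reporter cDNA fragments, resolved by capillary electrophoresis, gave the readout. Human HepG2 liver cells carried transiently transfected cis-element reporter units and were treated for 24 hours; activity was fitted bidirectionally against DMSO.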

Assay [9] can be described thus: ATG_VDRE_CIS: Attagene CIS-FACTORIAL HepG2 Assay for human Vitamin D Receptor Element (VDRE) (AID 2282968). To be noted: HepG2 VDRE cis-reporter transcription, actives raise or lower the signal. The procedure, abridged:
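Cell-based multiplexed reporter format in human liver HepG2 cells, 24 h post-dose. Fluorescence from capillary electrophoresis of reporter cDNA gives the signal, with DMSO as negative control and baseline.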

For assay [10], the target named is Estrogen receptor (Homo sapiens) (UniProt P03372). The assay can be described thus: ATG_ERa_TRANS: Attagene TRANS-FACTORIAL HepG2 Assay for human Estrogen Receptor alpha (ERa) (AID 2282970; active = hit-call score of the fitted dose curve at least 0.9, where 1 is the maximum). To be noted: HepG2 Attagene TRANS ERa GAL4 reporter, mRNA. In a few lines:
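Human liver HepG2, transient transfection of multiple GAL4-UAS reporter units; TRANS format (exogenous NR-Gal4 chimera). 24 h dosing. Readout: reporter mRNA, RT-PCR, 6-FAM primer extension, HpaI digest, capillary electrophoresis. Positive direction vs DMSO.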

Assay [11] addresses X-box-binding protein 1 (Homo sapiens) (UniProt P17861). The assay can be described thus: ATG_Xbp1_CIS: Attagene CIS-FACTORIAL HepG2 Assay for human X-box Binding Protein 1 (XBP1) (AID 2282972). To be noted: HepG2 XBP1 cis-element reporter, Attagene multiplex; actives raise or lower the signal. In a few lines: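 HepG2 cells transiently transfected with cis-regulated multiple reporter transcription units; endogenous transcription factor activity measured 24 hours after chemical dosing. Reporter mRNA quantified by RT-PCR, 6-FAM primer extension, HpaI digestion and capillary electrophoresis; bidirectional fitting versus DMSO.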

Assay [12] can be described thus: ATG_M_19_TRANS: Attagene TRANS-FACTORIAL HepG2 Assay for M19 Transcription Factor (Internal Marker) (AID 2282974; active = hit-call score of the fitted dose curve at least 0.9, where 1 is the maximum). Particulars: HepG2 Attagene TRANS-FACTORIAL M19 internal marker reporter. The procedure, abridged:
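24 h chemical exposure of transiently transfected HepG2 (MRTU library). RNA → oligo(dT) RT → PCR → 6-FAM labelling → HpaI cut → CE fluorescence. Positive-direction fit vs DMSO baseline; background internal-marker readout.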

A short description of assay [13]: ATG_GAL4_TRANS: Attagene TRANS-FACTORIAL HepG2 Assay for GAL4 (Internal Marker) (AID 2282976; active = hit-call score of the fitted dose curve at least 0.9, where 1 is the maximum). To be noted: HepG2 Attagene TRANS GAL4 internal marker reporter. In a few lines: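 First, HepG2 cells were transfected with reporter units under GAL4-UAS control. Next, they were treated with chemical for 24 h. Finally, RNA was reverse-transcribed, PCR-amplified, FAM-labelled and resolved by capillary electrophoresis, with induction scored against DMSO.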

Assay [14] is described as follows: ATG_SREBP_CIS: Attagene CIS-FACTORIAL HepG2 Assay for human Sterol Regulatory Element Binding (SREBP) (AID 2282962). To be noted: HepG2 Attagene cis-factorial SREBP reporter, mRNA; actives raise or lower the signal. In a few lines:
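HepG2 cells transiently transfected with multiplexed cis-element reporter units report endogenous transcription factor activity. After 24 h of chemical exposure, reporter mRNA was quantified by RT-PCR, 6-FAM labelling, HpaI digestion and capillary electrophoresis; bidirectional fits used DMSO as baseline.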

The nature of assay [15]: ATG_TA_CIS: Attagene CIS-FACTORIAL HepG2 Assay for human TA Basal Promoter (AID 2282964). Particulars: HepG2 Attagene CIS-factorial TA basal promoter reporter; actives raise or lower the signal. In a few lines:
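Read-out: fluorescent reporter-transcript fragments resolved by capillary electrophoresis after RT-PCR and HpaI digestion. Source: HepG2 cells carrying transiently transfected multi-reporter cis constructs, treated 24 h. Endpoint fitted bidirectionally relative to DMSO.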

Assay [16] can be described thus: ATG_TGFb_CIS: Attagene CIS-FACTORIAL HepG2 Assay for human Transforming Growth Factor (TGF) (AID 2282967). To be noted: HepG2 Attagene CIS TGFb reporter, mRNA transcription; actives raise or lower the signal. The procedure, abridged: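 Transient MRTU transfection of HepG2 (FuGene 6). Dose 24 h. TriZol RNA, oligo(dT) RT, PCR, 6-FAM primer extension, HpaI cut, CE. Bidirectional fit, DMSO = baseline.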

Assay [17] deals with Nuclear receptor subfamily 1 group I member 3 (Homo sapiens) (UniProt Q14994). The assay can be described thus: ATG_CAR_TRANS: Attagene TRANS-FACTORIAL HepG2 Assay for human Constitutive Androstane Receptor (CAR) (AID 2282969; active = hit-call score of the fitted dose curve at least 0.9, where 1 is the maximum;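 also: activators raise reporter mRNA above DMSO so AC50 marks induction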). Particulars: HepG2 Attagene TRANS-FACTORIAL CAR reporter. In a few lines: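 HepG2 cells transiently transfected with GAL4-UAS reporter units; TRANS format reads activity of exogenous chimeric NR-Gal4 protein. After 24 h dosing, reporter mRNA quantified by RT-PCR, 6-FAM labelling and capillary electrophoresis; gain of signal fitted against DMSO.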

Assay [18] concerns the target Steroid hormone receptor ERR1 (Homo sapiens) (UniProt P11474). The assay can be described thus: ATG_ERRa_TRANS: Attagene TRANS-FACTORIAL HepG2 Assay for human Estrogen-Related Receptor alpha (ERRa) (AID 2282971; active = hit-call score of the fitted dose curve at least 0.9, where 1 is the maximum). Particulars: HepG2 Attagene TRANS reporter, ERRa transactivation. In a few lines: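 Reporter transcript induction was quantified by RT-PCR and capillary electrophoresis of FAM-labelled, HpaI-cut products after 24 h treatment of HepG2 cells carrying transiently transfected GAL4-UAS reporter units and an exogenous ERRa-Gal4 fusion; activity scored as increase over DMSO.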

Assay [19] concerns the target Estrogen-related receptor gamma (Homo sapiens) (UniProt P62508). The assay can be described thus: ATG_ERRg_TRANS: Attagene TRANS-FACTORIAL HepG2 Assay for human Estrogen-Related Receptor gamma (ERRg) (AID 2282977; active = hit-call score of the fitted dose curve at least 0.9, where 1 is the maximum;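 also: hits increase reporter signal over DMSO so potencies reflect activators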). To be noted: HepG2 Attagene TRANS reporter, ERRg transactivation. In a few lines: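 Transient HepG2 transfectants, 24 h compound exposure, GAL4-UAS reporter mRNA by RT-PCR/6-FAM labelling/capillary electrophoresis; positive direction vs DMSO.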

Sequence of Signal transducer and activator of transcription 3 (Homo sapiens) (P40763 whole entry, looked up): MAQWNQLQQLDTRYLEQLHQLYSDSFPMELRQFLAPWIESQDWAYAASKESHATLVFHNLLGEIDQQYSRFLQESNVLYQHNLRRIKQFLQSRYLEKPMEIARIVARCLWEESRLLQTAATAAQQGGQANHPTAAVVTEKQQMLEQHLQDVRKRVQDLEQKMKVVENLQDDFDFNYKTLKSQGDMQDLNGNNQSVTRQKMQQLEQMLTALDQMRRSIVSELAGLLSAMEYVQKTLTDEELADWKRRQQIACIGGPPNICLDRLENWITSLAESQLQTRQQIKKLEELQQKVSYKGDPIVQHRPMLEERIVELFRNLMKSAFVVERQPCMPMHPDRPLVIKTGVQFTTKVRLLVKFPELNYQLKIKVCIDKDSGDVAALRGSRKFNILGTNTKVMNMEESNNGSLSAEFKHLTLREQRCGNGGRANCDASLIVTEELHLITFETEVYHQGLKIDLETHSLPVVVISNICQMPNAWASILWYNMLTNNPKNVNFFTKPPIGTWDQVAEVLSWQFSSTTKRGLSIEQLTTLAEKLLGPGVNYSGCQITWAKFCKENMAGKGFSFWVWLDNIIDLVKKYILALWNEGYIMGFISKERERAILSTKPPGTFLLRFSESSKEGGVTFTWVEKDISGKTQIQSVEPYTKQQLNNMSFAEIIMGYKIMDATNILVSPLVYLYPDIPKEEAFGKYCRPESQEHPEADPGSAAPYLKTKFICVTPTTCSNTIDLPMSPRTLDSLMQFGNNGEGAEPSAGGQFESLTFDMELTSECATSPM
Sequence of Transcription factor Sp1 (Homo sapiens) (P08047 whole entry, looked up): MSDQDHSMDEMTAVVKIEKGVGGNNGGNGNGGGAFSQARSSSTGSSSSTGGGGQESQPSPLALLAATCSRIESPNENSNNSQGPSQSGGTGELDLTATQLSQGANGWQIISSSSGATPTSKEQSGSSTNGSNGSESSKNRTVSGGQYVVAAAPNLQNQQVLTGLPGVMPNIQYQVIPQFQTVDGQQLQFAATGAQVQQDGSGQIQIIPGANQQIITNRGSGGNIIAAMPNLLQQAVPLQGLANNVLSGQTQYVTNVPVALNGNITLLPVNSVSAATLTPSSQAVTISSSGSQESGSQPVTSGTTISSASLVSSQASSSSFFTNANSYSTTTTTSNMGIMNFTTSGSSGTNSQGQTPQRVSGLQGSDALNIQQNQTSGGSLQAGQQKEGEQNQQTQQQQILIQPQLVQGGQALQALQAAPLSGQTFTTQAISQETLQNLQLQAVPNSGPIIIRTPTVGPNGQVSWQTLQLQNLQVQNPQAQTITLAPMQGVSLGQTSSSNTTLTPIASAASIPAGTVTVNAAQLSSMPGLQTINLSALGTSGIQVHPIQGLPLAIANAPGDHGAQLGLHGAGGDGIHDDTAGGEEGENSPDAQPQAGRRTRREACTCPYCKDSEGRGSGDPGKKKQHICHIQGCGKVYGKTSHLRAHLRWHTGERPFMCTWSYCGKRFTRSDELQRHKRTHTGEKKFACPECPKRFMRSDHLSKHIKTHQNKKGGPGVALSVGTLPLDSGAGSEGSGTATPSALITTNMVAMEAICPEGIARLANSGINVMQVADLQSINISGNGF
Sequence of Estrogen receptor (Homo sapiens) (P03372 whole entry, looked up, the tested form may be a part): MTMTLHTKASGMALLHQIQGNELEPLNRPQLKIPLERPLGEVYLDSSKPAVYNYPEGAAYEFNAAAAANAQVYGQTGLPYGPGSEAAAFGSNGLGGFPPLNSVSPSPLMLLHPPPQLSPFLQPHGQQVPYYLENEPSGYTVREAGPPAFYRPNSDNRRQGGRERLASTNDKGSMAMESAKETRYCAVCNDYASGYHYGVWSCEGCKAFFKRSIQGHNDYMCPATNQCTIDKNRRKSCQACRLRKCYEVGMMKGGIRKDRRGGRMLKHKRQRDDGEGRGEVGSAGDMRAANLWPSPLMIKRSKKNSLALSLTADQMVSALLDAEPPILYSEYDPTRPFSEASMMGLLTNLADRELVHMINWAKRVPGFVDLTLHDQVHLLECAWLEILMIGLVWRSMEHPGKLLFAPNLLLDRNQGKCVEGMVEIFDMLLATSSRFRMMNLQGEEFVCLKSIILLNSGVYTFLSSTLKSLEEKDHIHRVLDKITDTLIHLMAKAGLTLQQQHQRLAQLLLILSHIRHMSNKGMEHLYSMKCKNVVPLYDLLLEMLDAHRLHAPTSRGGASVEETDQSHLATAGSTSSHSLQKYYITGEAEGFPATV
Sequence of X-box-binding protein 1 (Homo sapiens) (P17861 whole entry, looked up): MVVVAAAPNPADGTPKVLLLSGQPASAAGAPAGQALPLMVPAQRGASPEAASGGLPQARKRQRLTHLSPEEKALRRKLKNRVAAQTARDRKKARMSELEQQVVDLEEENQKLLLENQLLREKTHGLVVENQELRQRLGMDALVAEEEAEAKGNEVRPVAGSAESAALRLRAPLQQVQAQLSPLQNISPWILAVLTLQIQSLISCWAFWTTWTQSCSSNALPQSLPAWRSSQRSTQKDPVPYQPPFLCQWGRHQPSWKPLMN
Sequence of Steroid hormone receptor ERR1 (Homo sapiens) (P11474 whole entry, looked up, the tested form may be a part): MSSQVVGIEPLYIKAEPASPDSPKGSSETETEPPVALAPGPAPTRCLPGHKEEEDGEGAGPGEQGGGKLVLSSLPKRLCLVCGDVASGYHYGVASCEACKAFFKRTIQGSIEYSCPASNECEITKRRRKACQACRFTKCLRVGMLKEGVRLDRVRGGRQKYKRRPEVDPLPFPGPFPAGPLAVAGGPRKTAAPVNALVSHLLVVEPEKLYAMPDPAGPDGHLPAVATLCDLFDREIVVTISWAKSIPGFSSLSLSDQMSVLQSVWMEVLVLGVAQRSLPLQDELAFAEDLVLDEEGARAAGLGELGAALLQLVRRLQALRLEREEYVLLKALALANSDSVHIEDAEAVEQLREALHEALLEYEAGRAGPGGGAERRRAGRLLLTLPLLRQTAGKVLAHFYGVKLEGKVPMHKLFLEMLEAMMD
Sequence of Nuclear receptor subfamily 1 group I member 3 (Homo sapiens) (Q14994 whole entry, looked up, the tested form may be a part): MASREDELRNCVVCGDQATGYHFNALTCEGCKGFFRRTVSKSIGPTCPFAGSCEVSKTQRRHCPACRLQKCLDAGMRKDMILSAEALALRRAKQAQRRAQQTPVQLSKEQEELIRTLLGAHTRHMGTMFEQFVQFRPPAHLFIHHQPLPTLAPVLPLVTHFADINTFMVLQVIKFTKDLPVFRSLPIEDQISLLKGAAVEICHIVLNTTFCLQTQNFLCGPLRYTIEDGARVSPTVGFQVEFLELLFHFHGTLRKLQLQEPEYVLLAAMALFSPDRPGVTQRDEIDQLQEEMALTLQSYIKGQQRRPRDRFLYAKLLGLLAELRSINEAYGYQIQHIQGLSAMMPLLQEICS
Sequence of Estrogen-related receptor gamma (Homo sapiens) (P62508 whole entry, looked up, the tested form may be a part): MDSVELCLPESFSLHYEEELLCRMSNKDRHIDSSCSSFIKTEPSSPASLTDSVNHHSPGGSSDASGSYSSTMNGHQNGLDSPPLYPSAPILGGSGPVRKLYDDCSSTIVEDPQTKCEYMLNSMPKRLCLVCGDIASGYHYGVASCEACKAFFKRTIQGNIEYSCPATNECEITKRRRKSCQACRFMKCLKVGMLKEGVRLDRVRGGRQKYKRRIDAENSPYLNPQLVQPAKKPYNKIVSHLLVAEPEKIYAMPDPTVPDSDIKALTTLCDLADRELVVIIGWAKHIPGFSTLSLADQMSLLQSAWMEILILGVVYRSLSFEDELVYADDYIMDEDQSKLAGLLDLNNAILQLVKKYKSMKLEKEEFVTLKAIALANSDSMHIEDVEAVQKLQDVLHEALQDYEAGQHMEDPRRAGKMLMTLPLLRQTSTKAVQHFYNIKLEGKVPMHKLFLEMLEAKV

Turning to `CCCCCCCCCCOC(C)=O`, the compound was classed as inactive in assay [1], in [2], in [3], in assay [4], in assay [5] and in assay [6]. Moreover, the result in assay [7], in [8], in assay [9], in [11], in assay [12] and in [13] was inactive. In addition, the concentration at half-maximal activity (AC50) in assay [10] was 47.2 µM (active).

Turning to `NCCCN1CCN(CCCN)CC1`, the AC50 in [1] is 53.7 µM (active). Also, the call in assay [4], in assay [5], in assay [14], in assay [6], in assay [15] and in [8] was inactive. For the same compound, the compound was called inactive in assay [16], in assay [17], in assay [10], in [11] and in [12].

Take `CCC(=O)Oc1ccc(/C(CC)=C(\CC)c2ccc(OC(=O)CC)cc2)cc1`: the half-maximal activity concentration (AC50) in assay [1] was 2.95 µM (active); in [4] it was 37.8 µM (active); in assay [5] it was 23.4 µM (active); in [15], 38.2 µM (active); in assay [7] it was 26.4 µM (active); in [10], 0.54 µM (active). In assay [11], the AC50 is 27.5 µM (active). In addition, the compound was classed as inactive in assay [2], in assay [3], in assay [14], in assay [6], in assay [8] and in assay [16].

Consider `CCCCCCCCCCCSCC(=O)O`, for which the compound was called inactive in assay [1], in assay [4], in [6], in [7], in assay [18] and in assay [12]. Also, the result in assay [13] was inactive. The AC50 in assay [2] was 5.09 µM (active); in [3], 51.6 µM (active); in assay [5], 151 µM (active); in [14], 25.1 µM (active); in assay [15], 98 µM (active); in assay [8] it was 100 µM (active). For the same compound, the AC50 in assay [16] was 100 µM (active); in assay [9] it was 80.2 µM (active); in assay [11], 100 µM (active).

For the compound `CCCCCCCC[N+](C)(CCCCCCCC)CCCCCCCC`, the call in assay [1], in [2], in assay [3], in assay [4], in assay [5] and in [14] was inactive. Besides, the compound was classed as inactive in assay [6], in [15], in [7], in [8], in [16] and in assay [10]. The compound was classed as inactive in [11] and in assay [12].

`CCC(C)C=O` (configuration not stated): the result in assay [1], in [2], in assay [3], in assay [4], in assay [5] and in assay [14] was inactive. In addition, the outcome in assay [6], in assay [15], in assay [7], in [8], in assay [9] and in assay [11] was inactive. Besides, the result in assay [12] was inactive.

In the case of `CC(=O)Oc1ccc(C)cc1`, the outcome in assay [1], in [2], in [3], in assay [4], in assay [5] and in assay [14] was inactive. Besides, the outcome in assay [7], in assay [8], in assay [16], in [11], in assay [12] and in [13] was inactive.

In the case of `CCCCC/C=C\CCC=O`, in assay [1], the AC50 is 27.8 µM (active). Also, the call in assay [2], in assay [3], in assay [4], in [5], in [6] and in [15] was inactive. Besides, the compound was classed as inactive in assay [7], in assay [8], in assay [17], in assay [10], in [18] and in [11]. For the same compound, the compound was classed as inactive in [12].

For the compound `CCCCCCCCC(=O)OCC`, the compound was classed as inactive in assay [1], in assay [2], in assay [3], in assay [4], in assay [14] and in assay [6]. Besides, the outcome in assay [7], in assay [8], in assay [16], in assay [9], in assay [10] and in assay [11] was inactive. In addition, the call in [12], in assay [13] and in assay [19] was inactive.
